Drawing on ChEMBL document CHEMBL4513146, “CO-ADD screening of Karazin Kharkiv National University (Ukraine) compounds”, this text covers Inhibition for 39 compounds.

Measured potencies and affinities stand elsewhere.

For this assay, the system named is Staphylococcus aureus. The note with it: Concentration 32 ug.mL-1;; ASSAY_TEST Inhibition of Bacterial Growth; detection method Absorption (OD600); MEDIA CAMHB; plate type 384well; NBS; CORNING #3640; time 18 hr.
In the case of `CCOC(=O)c1ccc(NC(=O)Cn2nc3ccc(Sc4cccc(F)c4)nn3c2=O)cc1`, the Inhibition was 9.91%.

With `O=C(Cn1nc2c3cc(-c4ccc(Cl)cc4)nn3ccn2c1=O)Nc1ccc(F)cc1`, the Inhibition was 7.29%.

Consider `CCOC(=O)c1ccc(NC(=O)Cn2nc3ccc(SCc4ccc(Cl)cc4)nn3c2=O)cc1`, for which the Inhibition is -0.24%.

Regarding `CC(=O)c1cccc(NC(=O)Cn2nc3c(N4CCN(c5ccccc5C)CC4)nccn3c2=O)c1`, the Inhibition was 17.73%.

As to `O=C(Cn1nc2c(SC3CCCCC3)nccn2c1=O)Nc1ccc(F)c(Cl)c1`, the Inhibition was -11.33%.

As for `Cc1ccc(NC(=O)CSc2nnc3ccc(C(=O)Nc4cccc(F)c4)cn23)c(C)c1`, the Inhibition is recorded as 12.19%.

In the case of `CCOc1ccc(-n2ccn3c(SCC(=O)Nc4cc(OC)cc(OC)c4)nnc3c2=O)cc1`, the Inhibition came to 7.49%.

Take `CCc1cccc(NC(=O)CSc2nnc3c(=O)n(-c4ccccc4)ccn23)c1`: the Inhibition is recorded as 0.07%.

Regarding `O=c1n(Cc2nc(-c3ccc(OC(F)(F)F)cc3)no2)nc2ccc(-c3ccccc3)nn12`, the Inhibition is -0.65%.

`COc1cccc(-n2ccn3c(SCC#N)nnc3c2=O)c1`: the Inhibition worked out at 16.24%.

Consider `Cn1c(=O)c2sccc2n2c(=O)n(Cc3cccc(Br)c3)nc12`, for which the Inhibition was determined as 14.17%.

On to `Cc1ccc(Cn2nc3c(=O)n(-c4cccc(Cl)c4C)ccn3c2=O)cc1`, for which the Inhibition is reported as 8.26%.

Consider `COc1cc(NC(=O)Cn2nc3ccc(-c4ccc(C)c(C)c4)nn3c2=O)cc(OC)c1`, for which the Inhibition turned out to be 8.96%.

With `O=C(Cn1nc2c(N3CCOCC3)nccn2c1=O)N1CCN(c2ccccc2F)CC1`, the Inhibition amounted to 14.68%.

Turning to `CCOc1ccc(NC(=O)Cn2nc3ccc(SCc4ccc(Cl)cc4)nn3c2=O)cc1`, the Inhibition came to 5.28%.

For the compound `COc1ccccc1-n1ccn2c(SCc3cccc(F)c3)nnc2c1=O`, the Inhibition is reported as 11.17%.

For the compound `Cc1nnc2ccc(S(=O)(=O)N(Cc3cc(F)cc(F)c3)c3ccc(F)cc3)cn12`, the Inhibition was 1.57%.

Take `COc1ccc(CCNC(=O)Cn2nc3c(N4CCOCC4)nccn3c2=O)cc1OC`: the Inhibition is 21.7%.

`O=c1c2nnc(SCc3cccc(C(F)(F)F)c3)n2ccn1-c1ccc(Br)cc1`: the Inhibition was found to be 11.27%.

Turning to `CCC(C)NC(=O)Cn1nc2n(CC(C)C)c(=O)c3ccc(C(=O)NC4CCCCC4)cc3n2c1=O` (centres undefined), the Inhibition is 7.36%.

Turning to `O=c1n(Cc2c(F)cccc2Cl)nc2ccc(-c3ccccc3)nn12`, the Inhibition stood at 7.33%.

With `Cc1ccc(-c2cc3c4nn(CC(=O)Nc5ccc6c(c5)OCO6)c(=O)n4ccn3n2)cc1`, the Inhibition is on record as 12.49%.

As for `COc1ccc(C(=O)CSc2nnc3c(=O)n(-c4ccc(F)cc4)ccn23)cc1`, the Inhibition turned out to be 13.68%.

With `Cc1ccc(-c2cc3c4nn(CC(=O)Nc5cccc(C)c5C)c(=O)n4ccn3n2)cc1C`, the Inhibition is given as 13.1%.

Turning to `Cc1cc(C)cc(NC(=O)Cn2nc3n(C)c(=O)c4c(c(-c5ccccc5)cn4C)n3c2=O)c1`, the Inhibition amounted to 7.23%.

As to `COc1ccc(NC(=O)Cn2nc3c(N4CCOCC4)nccn3c2=O)cc1Cl`, the Inhibition worked out at 10.11%.

As to `COCCCNC(=O)CSc1nnc2c(=O)n(Cc3ccccc3)ccn12`, the Inhibition is given as 7.01%.

On to `O=c1c2sccc2n2c(=O)n(Cc3cccc(Cl)c3)nc2n1CCc1ccccc1`, for which the Inhibition turned out to be 10.13%.

Regarding `CCC(Sc1nnc2c(=O)n(-c3cccc(OC)c3)ccn12)C(=O)Nc1cc(OC)ccc1OC` (centres undefined), the Inhibition was -1.04%.

For the compound `Cc1nnc2ccc(S(=O)(=O)N(Cc3cccc(F)c3)c3cccc(Cl)c3)cn12`, the Inhibition came out at 1.14%.

As to `CCc1ccc(NC(=O)CSc2nnc3c(=O)n(-c4ccccc4)ccn23)cc1`, the Inhibition was determined as 7.36%.

For `CSc1cccc(NC(=O)Cn2nc3c(Sc4cccc(F)c4)nccn3c2=O)c1`, the Inhibition is 2.75%.

Regarding `Cc1c(Cl)cccc1-n1ccn2c(=O)n(Cc3ccccc3Cl)nc2c1=O`, the Inhibition is given as -12.86%.

Consider `Cc1ccc(NC(=O)Cn2nc3c4cc(-c5ccc(C)c(C)c5)nn4ccn3c2=O)c(C)c1`, for which the Inhibition is on record as -8.87%.

Consider `CCc1ccccc1NC(=O)Cn1nc2n(CCC(C)C)c(=O)c3sccc3n2c1=O`, for which the Inhibition is recorded as -2.34%.

As for `COc1ccc(NC(=O)Cn2nc3c4cc(-c5ccc(C)cc5)nn4ccn3c2=O)c(OC)c1`, the Inhibition is reported as 1.08%.

Turning to `CCc1nnc2c(SCC(=O)Nc3cc(Cl)ccc3C)nc3ccccc3n12`, the Inhibition was found to be 13.83%.

With `Cc1cc2nn(CC(=O)Nc3cccc(C)c3C)c(=O)n2c(Nc2ccc(F)c(C)c2)n1`, the Inhibition is listed as 2.54%.

Turning to `CCCCOc1ccc(-c2cc3c4nnc(SCC(=O)Nc5ccc(C)c(C)c5)n4ccn3n2)cc1`, the Inhibition is given as 10.66%.

For orientation: Inhibition means the relative decrease from the control value, in per cent.
